Laboratory results taken from ChEMBL document CHEMBL4513146, “CO-ADD screening of Karazin Kharkiv National University (Ukraine) compounds”.
Entries with a potency or affinity are not part of this list.

Experiments:
Klebsiella pneumoniae = conditions: Concentration 32 ug.mL-1;; ASSAY_TEST Inhibition of Bacterial Growth; detection method Absorption (OD600); MEDIA CAMHB; plate type 384well; NBS; CORNING #3640; time 18 hr
Candida albicans = conditions: Concentration 32 ug.mL-1; ASSAY_TEST Inhibition of Fungal Growth; detection method Absorption (OD530)
Cryptococcus neoformans = conditions: Concentration 32 ug.mL-1; ASSAY_TEST Inhibition of Fungal Growth; detection method Resazurin; Absorption (OD600-OD570); plate type 384well; NBS; CORNING #3640

| Structure (SMILES) | Inhibition (Klebsiella pneumoniae) [%] | Inhibition (Candida albicans) [%] | Inhibition (Cryptococcus neoformans) [%] |
| --- | --- | --- | --- |
| Cc1ccc(CN(c2ccccc2)S(=O)(=O)c2ccc3nncn3c2)cc1 | -1.94 | -3.84 | -7.34 |
| Cc1cccc(Oc2nc3ccccc3n3c(=O)n(CC(=O)Nc4cccc(C#N)c4)nc23)c1C | 4.26 | 5.6 | -21.56 |
| O=S(=O)(c1cccn2cnnc12)N(Cc1cccc(F)c1)c1cccc(Cl)c1 | 2.34 | 1.27 | -7.2 |
| O=C(Cn1nc2c(N3CCSCC3)nc3ccccc3n2c1=O)NCc1ccccc1 | 13.9 | 0.65 | -23.77 |
| O=c1c2nn(Cc3cccc(Cl)c3)c(=O)n2ccn1-c1ccccc1 | 1.75 | 6.73 | -10.03 |
| CC(C)c1ccc(NC(=O)Cn2nc3c(N4CCCC4)nccn3c2=O)cc1 | 11.79 | 2.06 | -12.68 |
| O=S(=O)(c1ccc2nncn2c1)N(Cc1cccc(Cl)c1)c1ccccc1 | 4.69 | -1.59 | -11.03 |
| Cc1ccccc1CSc1nnc2c(=O)n(-c3ccc(F)cc3)ccn12 | 9.44 | 1.51 | -10.33 |
| Cc1ccc(C)c(CN(c2cccc(Cl)c2)S(=O)(=O)c2cccn3c(C)nnc23)c1 | 5.81 | 2.43 | -8.33 |
| CC(C)CCNC(=O)Cn1nc2n(Cc3cccs3)c(=O)c3sccc3n2c1=O | 6.63 | -0.58 | -17.23 |
| Cc1cc2nn(CC(=O)Nc3cc(F)ccc3C)c(=O)n2c(Nc2ccc(F)cc2)n1 | 8.72 | 0.87 | -4.58 |
